Test results taken from PubChem BioAssay AID485344 (National Center for Advancing Translational Sciences (NCATS), 2010).
The campaign covered roughly 340,000 compounds. About 6,900 (2%) were called active. Cut-off read from the data, not from the text of the source: active = inhibition above about 30%; inactive = below that, where a call was filed. The sample as a whole holds a higher share of actives than the screen did.

These molecules were tested against D(2) dopamine receptor (Homo sapiens) (UniProt P14416) (assay: HTS Assay for Allosteric Antagonists of the Human D2 Dopamine Receptor: Primary Screen for Antagonists). Settings: HEK293 TREx D2 cells, calcium flux, dopamine EC80; at 10 µM; active compounds read high.
Procedure, shortened: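 Calcium mobilization kinetics were recorded at 1 s intervals in tetracycline-induced HEK293 T-REx D2 cells, first for 180 s after compound addition and then 180 s after EC80 dopamine.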
Note: 0% is about no effect.

Sequence of D(2) dopamine receptor (Homo sapiens) (P14416 whole entry, looked up): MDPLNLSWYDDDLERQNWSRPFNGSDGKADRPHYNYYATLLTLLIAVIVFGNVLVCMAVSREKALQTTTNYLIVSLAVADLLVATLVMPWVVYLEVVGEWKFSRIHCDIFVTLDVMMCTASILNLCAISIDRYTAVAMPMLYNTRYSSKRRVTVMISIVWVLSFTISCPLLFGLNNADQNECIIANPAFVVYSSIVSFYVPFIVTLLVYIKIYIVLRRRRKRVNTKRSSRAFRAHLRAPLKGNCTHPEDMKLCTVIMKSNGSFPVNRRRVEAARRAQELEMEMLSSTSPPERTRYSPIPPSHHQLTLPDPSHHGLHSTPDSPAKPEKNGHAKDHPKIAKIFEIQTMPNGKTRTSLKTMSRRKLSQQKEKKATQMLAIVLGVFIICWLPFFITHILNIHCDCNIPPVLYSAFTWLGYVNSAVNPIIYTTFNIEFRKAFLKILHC

SMILES | inhibition
CCc1nnc(NC(=O)C2CCN(C(=O)c3ccccc3C)CC2)s1 | 14.3% (inactive)
COc1cccc(N2CC(NC(=O)c3ccc4ccccc4c3)CC2=O)c1 (centres undefined) | 34.4% (active)
CCOc1ccc(NC(=O)Nc2cc(C)on2)cc1 | -12.8% (inactive)
O=C(NNC(=O)c1ccc(-n2cncn2)c([N+](=O)[O-])c1)c1ccccc1 | 1.81% (inactive)
O=C(COC(=O)c1ncc(Cl)c(Cl)c1Cl)NCc1ccccc1 | 6.01% (inactive)
CC1CCCCC12NC(=O)N(CC(=O)OCC(=O)NCc1ccc(F)cc1)C2=O (centres undefined) | -29.1% (inactive)
CCCCN(C(=O)c1nn(C)c(=O)c2ccccc12)c1c(N)n(CCC)c(=O)[nH]c1=O | -7.93% (inactive)
COC(=O)c1cccc(NC(=O)c2cccc(N3C(=O)CCC3=O)c2)c1 | 0.805% (inactive)
O=C(CCS(=O)(=O)c1cccc2nsnc12)N1CCN(c2ccccc2F)CC1 | -8.03% (inactive)
COc1cccc(-n2c(SCC(=O)c3c[nH]c4ccccc34)nc3ccccc3c2=O)c1 | -2.99% (inactive)
COCCNCCOCCOc1cccc(OC)c1 | -3.27% (inactive)
CC(C)(O)C#Cc1ccc(CN2CCC(CO)(CCc3ccccc3)CC2)cc1 | 14.6% (inactive)
Cc1ccc(CN2CCN(/N=C/c3cccnc3)CC2)c(C)c1 | -10.4% (inactive)
CCOC(=O)N1CCN(C(=O)c2cc3c(-c4ccc(Cl)cc4)nn(C)c3s2)CC1 | 5.45% (inactive)
CC(=O)Nc1ccc(NC(=O)CCN2C(=O)C3CC=CCC3C2=O)cc1 (centres undefined) | 16.4% (inactive)
O=C(CSc1nc2ccccc2[nH]1)N/N=C/C=C\c1ccccc1[N+](=O)[O-] | -1.1% (inactive)
COc1ccc(C(=O)OCC(=O)c2cc(C)n(CC3CCCO3)c2C)cc1[N+](=O)[O-] (centres undefined) | -5.34% (inactive)
O=C(c1cccs1)N1CCN(Cc2ccc3c(c2)OCO3)CC1 | 86.6% (active)
COc1ccccc1C(=O)NCCC(=O)NC(C)CCc1ccccc1 (centres undefined) | 3.51% (inactive)
CC(=O)c1sc(N)nc1C | 9.17% (inactive)

SMILES | inhibition
O=C(OCC(=O)N1CCc2ccccc21)C1CCCN1S(=O)(=O)c1ccc(Cl)cc1 (centres undefined) | -11.4% (inactive)
Cc1nc2ccccc2c(=O)n1NC(=O)c1ccccc1 | -7.6% (inactive)
O=C(COc1ccc2c(c1)CCC2)N1CCN(c2ccc(F)cc2)CC1 | 3.48% (inactive)
CC(OC(=O)c1cc2ccccc2o1)C(=O)Nc1ccc(N2CCOCC2)cc1 (centres undefined) | 8.62% (inactive)
COc1ccc(N2CC(NS(=O)(=O)c3ccc4ccccc4c3)CC2=O)cc1 (centres undefined) | 17.1% (inactive)
COc1ccccc1CNS(=O)(=O)c1cc(C(=O)NCc2ccccn2)c(Cl)cc1Cl | -2.76% (inactive)
O=C(NNC(=S)NC1CCCCC1)c1ccccc1Cl | -5.96% (inactive)
COc1ccc(S(=O)(=O)N2CCCC2CNC(=O)C(=O)NC2CC2)cc1 (centres undefined) | 2.63% (inactive)
CN1C(C(=O)NCc2ccco2)CC2Cn3c(nc4ccccc43)C21 (centres undefined) | 12.7% (inactive)
CCCCN1C(=O)C(=O)N(CC(=O)Nc2cccc(C(C)=O)c2)C1=O | 2.29% (inactive)
N#Cc1cccc(NC(=O)COC(=O)c2ccccc2C(=O)c2ccc(Cl)c([N+](=O)[O-])c2)c1 | 7.92% (inactive)
CCOC(=O)C1CCCN(Cc2nc(N)nc(Nc3ccc(C)cc3)n2)C1 (centres undefined) | 12.9% (inactive)
CC(C)c1ccc(OCC(O)Cn2cnc3ccccc32)cc1 (centres undefined) | 5.76% (inactive)
COc1cccc(NC(=O)CN(C)C(=O)/C=C/c2cn(-c3ccccc3)nc2-c2cccs2)c1 | 12.4% (inactive)
Cc1ccc2oc(=O)c3cnn(CC(=O)N(Cc4ccco4)C4CCCCC4)c3c2c1 | 32.4% (active)
CC1Cc2ccccc2N1C1=CC(=O)CC(C)(C)C1 (centres undefined) | 3.51% (inactive)
CCN(CC(=O)Nc1cc(Cl)ccc1C)C(=O)Cn1c(=O)cnc2ccccc21 | 17.9% (inactive)
COc1ccc(NC(=O)NC2CC3CCCC(C2)N3Cc2ccccc2)cc1 (centres undefined) | 46% (active)
CC(C)Oc1ccc(C(=O)NCC(=O)Nc2ccc3c(c2)CCC3)cc1 | -1.68% (inactive)
O=C(c1ccc(=O)[nH]c1)N(Cc1ccco1)C1(C(=O)NC2CCCCC2)CCCCC1 | 37.6% (active)

SMILES | inhibition
Cc1ccc(N(CC(O)CN2CCCC2)S(=O)(=O)c2ccccc2)cc1 (centres undefined) | -18.8% (inactive)
COc1cccc(OCCCN2CCCCCC2)c1 | -12.6% (inactive)
CCN(CC(=O)NCc1ccc(Cl)cc1)C(=O)c1c(C)noc1C | 30.3% (active)
CCOc1ccc(C(=O)NCC(=O)N2CCCCCCC2)cc1OCC | -3.78% (inactive)
Cc1c(C(=O)Nc2cccc(-c3nnc4n3CCCCC4)c2)oc2ccccc12 | 60% (active)
CCOC(=O)N1CCC(Nc2c(NCCN3CCN(c4cccc(Cl)c4)CC3)c(=O)c2=O)CC1 | -2.93% (inactive)
O=C(CN1C(=O)NC2(CCOc3ccccc32)C1=O)NCc1ccc(F)cc1 (centres undefined) | 26.3% (inactive)
Cc1ccc(CN2CCN(c3ncccn3)CC2)c(C)c1 | 80% (active)
COc1ccc(-c2nn(-c3ccccc3)cc2C(=O)Nc2nc(CC(C)=O)ns2)cc1 | 13.1% (inactive)
CC(=O)c1c(C)c[nH]c1C | 31.1% (active)
O=C(O)COc1nsnc1N1CCOCC1 | -6.01% (inactive)
COc1ccc(NS(=O)(=O)c2cc(NC(=O)COc3ccccc3F)ccc2OC)cc1 | -11% (inactive)
O=C(Nc1cccc(C(F)(F)F)c1)c1ccc(N2CCNCC2)c([N+](=O)[O-])c1 | 8.47% (inactive)
Cc1ccc(COC(=O)CN2C(=O)NC3(CCCC3)C2=O)cc1 | -1.94% (inactive)
CCOc1ccc(S(=O)(=O)N2CCC(C(=O)NCC(=O)Nc3cccc(Cl)c3C)CC2)cc1 | 0.735% (inactive)
O=C(CCc1c[nH]c2ccccc12)NCCOc1ccccc1 | 12.3% (inactive)
CC1CCCN(CCOCCOc2ccccc2-c2ccccc2)C1 (centres undefined) | 80.4% (active)
CCn1cc(C(=O)N2CCN(Cc3ccc4c(c3)OCO4)CC2)c2cc(OC)c(OC)cc2c1=O | 32.8% (active)
CCc1sc(C(=O)N2CCN(CC(=O)Nc3cccc(F)c3)CC2)cc1C | 22.4% (inactive)
